{
  "source": "PubChem BioAssay (NCATS)",
  "key": {"[1]": {"biological_target": "Peptidyl-prolyl cis-trans isomerase NIMA-interacting 1 (Homo sapiens) (UniProt Q13526)", "sequence (Q13526 whole entry, looked up)": "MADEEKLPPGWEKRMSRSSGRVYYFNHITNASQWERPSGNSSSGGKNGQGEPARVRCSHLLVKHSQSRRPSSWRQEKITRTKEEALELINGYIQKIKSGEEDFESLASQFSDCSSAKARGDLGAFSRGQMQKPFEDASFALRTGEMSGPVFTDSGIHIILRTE", "assay": "qHTS Validation Assay to Find Inhibitors of Pin1 (AID 504536; active = well fitted inhibition curve with a large enough effect in the polarisation, with a control signal flat, not every such curve was filed as active; the % refers to the polarisation)", "outline": "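Fluorescence polarization competition: compounds (titration) displace HiFluor-488-labeled Pin1-1b peptide from Pin1 (0.3 uM final) in pH 7.5 HEPES buffer with DTT, 10 min at room temperature; %Activity normalized to no-enzyme wells, curves fitted.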"}, "[2]": {"biological_target": "Phosphoglycerate kinase, glycosomal (Trypanosoma brucei brucei) (UniProt P07378)", "sequence (P07378 whole entry, looked up)": "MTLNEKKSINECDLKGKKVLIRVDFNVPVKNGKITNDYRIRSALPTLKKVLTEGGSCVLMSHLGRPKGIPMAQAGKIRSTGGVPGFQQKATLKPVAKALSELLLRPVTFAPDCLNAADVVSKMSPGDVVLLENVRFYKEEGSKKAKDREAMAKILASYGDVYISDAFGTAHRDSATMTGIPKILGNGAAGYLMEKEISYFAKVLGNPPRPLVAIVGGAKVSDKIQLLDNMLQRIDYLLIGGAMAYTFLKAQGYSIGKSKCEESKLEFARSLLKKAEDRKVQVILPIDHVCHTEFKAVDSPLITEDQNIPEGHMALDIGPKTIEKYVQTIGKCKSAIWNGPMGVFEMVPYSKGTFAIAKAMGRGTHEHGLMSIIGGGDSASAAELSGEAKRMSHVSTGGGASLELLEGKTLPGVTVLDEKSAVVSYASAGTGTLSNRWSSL", "assay": "qHTS Validation Assay to Find Inhibitors of Phosphoglycerate Kinase (AID 504547)", "outline": "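In TEA buffer (100mM, pH 7.6) containing 5mM MgCl2 and 0.01% Tween-20, the GAPDH-coupled PGK reaction proceeded for 60 minutes at room temperature before a single luminescence reading using Kinase-Glo Plus.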"}, "[3]": {"biological_target": "DNA dC->dU-editing enzyme APOBEC-3G (Homo sapiens) (UniProt Q9HC16)", "sequence (Q9HC16 whole entry, looked up)": "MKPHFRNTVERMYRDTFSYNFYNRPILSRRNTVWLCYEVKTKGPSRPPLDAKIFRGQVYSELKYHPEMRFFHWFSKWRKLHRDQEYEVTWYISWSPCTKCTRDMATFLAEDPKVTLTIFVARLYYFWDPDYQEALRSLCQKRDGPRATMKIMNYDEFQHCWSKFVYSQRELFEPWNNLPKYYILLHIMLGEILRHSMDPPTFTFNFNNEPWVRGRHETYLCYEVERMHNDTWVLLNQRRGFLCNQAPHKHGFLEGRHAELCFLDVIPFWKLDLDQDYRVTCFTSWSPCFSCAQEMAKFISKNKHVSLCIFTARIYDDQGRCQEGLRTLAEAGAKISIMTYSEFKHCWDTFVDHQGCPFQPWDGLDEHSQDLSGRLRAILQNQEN", "assay": "qHTS for inhibitors of Vif-A3G interactions: Validation (AID 588379); also: potency is read from the fitted curve at half-maximal effect", "outline": "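Yellow fluorescence (Ex 488, Em 500-530) of Vif-coexpressing HeLa A3G-eYFP cells, scanned by Acumen cytometer, reports blocked A3G degradation. Cells plated at 700/well overnight at 37 deg C before compound addition, then a further overnight compound incubation at 37 deg C.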"}, "[4]": {"biological_target": "Ubiquitin carboxyl-terminal hydrolase 1 (Homo sapiens) (UniProt O94782)", "sequence (O94782 whole entry, looked up)": "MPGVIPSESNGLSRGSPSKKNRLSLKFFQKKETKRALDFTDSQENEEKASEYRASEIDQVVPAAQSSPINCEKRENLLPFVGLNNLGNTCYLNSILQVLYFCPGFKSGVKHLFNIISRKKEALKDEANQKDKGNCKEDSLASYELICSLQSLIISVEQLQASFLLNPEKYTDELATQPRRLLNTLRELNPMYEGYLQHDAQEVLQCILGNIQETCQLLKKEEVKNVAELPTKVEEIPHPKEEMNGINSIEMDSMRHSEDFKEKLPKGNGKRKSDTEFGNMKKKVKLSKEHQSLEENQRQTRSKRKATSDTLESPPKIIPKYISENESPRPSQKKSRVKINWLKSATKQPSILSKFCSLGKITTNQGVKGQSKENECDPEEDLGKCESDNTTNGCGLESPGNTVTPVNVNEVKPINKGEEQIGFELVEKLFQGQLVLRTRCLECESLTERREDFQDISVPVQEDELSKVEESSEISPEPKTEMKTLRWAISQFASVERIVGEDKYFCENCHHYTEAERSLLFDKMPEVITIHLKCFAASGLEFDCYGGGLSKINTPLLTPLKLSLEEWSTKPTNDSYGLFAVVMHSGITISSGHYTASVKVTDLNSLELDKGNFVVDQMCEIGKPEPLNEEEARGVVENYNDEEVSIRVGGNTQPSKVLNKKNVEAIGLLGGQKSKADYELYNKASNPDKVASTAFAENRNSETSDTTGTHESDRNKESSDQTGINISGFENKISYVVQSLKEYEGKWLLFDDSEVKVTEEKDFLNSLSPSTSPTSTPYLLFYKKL", "assay": "Inhibitors of USP1/UAF1: Pilot qHTS (AID 504865);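 also: rhodamine fluorescence freed from ubiquitin-rhodamine substrate followed over time; top concentration of the series differs between compounds; nearly all actives have a fitted effect of over 35% in size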", "outline": "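Deubiquitinase activity followed as kinetic rhodamine fluorescence release from 150 nM Ub-Rho. 1 nM USP1/UAF1 with compound, after 15 min room-temperature preincubation, in HEPES pH 7.8 buffer containing TCEP, EDTA, BSA and Tween-20.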"}, "[5]": {"assay": "qHTS for Inhibitors of ATXN expression: Validation of Cytotoxic Assay (AID 588349); also: potency is read from the fitted curve at half-maximal effect", "outline": "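Cytotoxicity counter-screen: ATP-based luminescent viability (CellTiter Glo) after 72 hr exposure of HEK293 cells to a compound titration at 37 degrees C.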"}, "[6]": {"biological_target": "phosphoglycerate mutase (Leishmania major) (UniProt Q4Q090)", "sequence (Q4Q090 1-553)": "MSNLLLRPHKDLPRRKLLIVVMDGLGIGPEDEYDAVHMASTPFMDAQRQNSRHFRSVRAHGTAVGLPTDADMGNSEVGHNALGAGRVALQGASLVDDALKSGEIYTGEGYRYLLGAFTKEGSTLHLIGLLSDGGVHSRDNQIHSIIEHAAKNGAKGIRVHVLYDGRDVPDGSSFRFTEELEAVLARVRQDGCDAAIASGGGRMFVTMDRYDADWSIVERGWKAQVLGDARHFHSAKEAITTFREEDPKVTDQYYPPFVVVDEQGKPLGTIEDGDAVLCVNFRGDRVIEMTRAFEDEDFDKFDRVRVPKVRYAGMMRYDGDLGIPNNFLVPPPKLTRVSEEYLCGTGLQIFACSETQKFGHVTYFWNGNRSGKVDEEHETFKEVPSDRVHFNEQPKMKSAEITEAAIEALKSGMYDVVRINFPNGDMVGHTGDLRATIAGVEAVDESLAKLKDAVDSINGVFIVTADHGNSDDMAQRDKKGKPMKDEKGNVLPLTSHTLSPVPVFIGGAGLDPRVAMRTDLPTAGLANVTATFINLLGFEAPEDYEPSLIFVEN", "assay": "qHTS Validation Assay to Find Inhibitors of Phosphoglycerate Mutase (AID 504548);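 also: end-point luminescence from Kinase-GloPlus after the PGAM reaction; series mostly up to about 58 µM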", "conditions": "Potency: inhibition qHTS", "outline": "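Inhibition of L. major PGAM was assessed by Kinase-GloPlus luminescence following a 45-minute room-temperature reaction with enzyme at 1.25nM final.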"}, "[7]": {"assay": "qHTS for Inhibitors of ATXN expression: Validation (AID 588378); also: nearly all actives have a fitted effect of over 75% in size; also: potency is read from the fitted curve at half-maximal effect", "outline": "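Luciferase luminescence (Bright-Glo) from an ATXN2-FFLuc HEK293 line after 24 h compound exposure at 37 °C, preceded by a CellTiter-Fluor fluorescence viability read. Serial dilutions of a reference ATXN2 inhibitor and a luciferase inhibitor served as controls.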"}, "[8]": {"biological_target": "Estrogen receptor (Homo sapiens) (UniProt P03372)", "sequence (P03372 whole entry, looked up)": "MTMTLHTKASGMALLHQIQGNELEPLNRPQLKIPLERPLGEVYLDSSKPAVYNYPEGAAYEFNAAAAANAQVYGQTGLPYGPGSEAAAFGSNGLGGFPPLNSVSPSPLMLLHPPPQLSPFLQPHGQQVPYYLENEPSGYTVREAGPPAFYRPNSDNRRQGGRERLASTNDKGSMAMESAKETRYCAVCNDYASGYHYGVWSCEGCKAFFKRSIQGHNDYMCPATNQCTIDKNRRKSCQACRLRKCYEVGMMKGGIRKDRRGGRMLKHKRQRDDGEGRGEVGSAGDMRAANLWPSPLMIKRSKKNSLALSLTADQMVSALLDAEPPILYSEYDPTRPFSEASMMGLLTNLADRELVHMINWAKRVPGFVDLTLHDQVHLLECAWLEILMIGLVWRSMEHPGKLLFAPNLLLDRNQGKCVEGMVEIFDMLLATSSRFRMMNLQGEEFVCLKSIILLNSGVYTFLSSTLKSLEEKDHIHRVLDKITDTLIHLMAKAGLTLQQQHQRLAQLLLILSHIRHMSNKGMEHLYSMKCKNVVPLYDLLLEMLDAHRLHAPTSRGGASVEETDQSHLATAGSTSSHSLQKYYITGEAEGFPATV", "assay": "qHTS assay for small molecule antagonists of estrogen receptor alpha signaling (AID 588513; active = well fitted curve in the direction sought with a large enough effect in the signal ratio, with a control signal flat, not every such curve was filed as active; the % refers to the signal ratio)", "outline": "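Antagonist mode: inhibition of 0.5 nM 17-beta-estradiol-driven beta-lactamase reporter in HEK 293 ER-alpha-UAS-bla cells, 18 h at 37C, CCF4 readout after 2 h at RT. Normalised to estradiol and DMSO; titration fitted to Hill.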"}, "[9]": {"biological_target": "Glucocorticoid receptor (Homo sapiens) (UniProt P04150)", "sequence (P04150 whole entry, looked up)": "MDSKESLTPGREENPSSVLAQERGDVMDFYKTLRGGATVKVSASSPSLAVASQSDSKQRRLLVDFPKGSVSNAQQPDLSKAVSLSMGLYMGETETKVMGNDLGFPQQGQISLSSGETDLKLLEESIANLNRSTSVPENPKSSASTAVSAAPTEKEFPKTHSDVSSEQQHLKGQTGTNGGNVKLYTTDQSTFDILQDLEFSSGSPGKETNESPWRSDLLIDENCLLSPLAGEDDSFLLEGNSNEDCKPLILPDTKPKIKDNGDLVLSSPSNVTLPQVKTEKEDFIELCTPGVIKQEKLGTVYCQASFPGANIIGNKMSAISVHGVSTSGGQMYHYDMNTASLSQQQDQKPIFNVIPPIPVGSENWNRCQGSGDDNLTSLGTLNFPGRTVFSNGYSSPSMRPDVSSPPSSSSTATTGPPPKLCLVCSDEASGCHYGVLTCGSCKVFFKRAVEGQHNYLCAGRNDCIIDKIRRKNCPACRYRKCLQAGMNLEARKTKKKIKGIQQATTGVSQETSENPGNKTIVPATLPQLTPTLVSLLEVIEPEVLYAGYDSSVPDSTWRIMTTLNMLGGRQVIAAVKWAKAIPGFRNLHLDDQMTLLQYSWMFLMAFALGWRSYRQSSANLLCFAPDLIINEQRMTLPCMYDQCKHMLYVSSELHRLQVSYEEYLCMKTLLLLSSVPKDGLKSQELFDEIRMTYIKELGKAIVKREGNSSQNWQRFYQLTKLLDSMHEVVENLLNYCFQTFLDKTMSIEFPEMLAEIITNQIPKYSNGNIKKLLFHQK", "assay": "qHTS assay for small molecule agonists of glucocorticoid receptor signaling (AID 588532; active = well fitted curve in the direction sought with a large enough effect in the signal ratio, with a control signal flat; the % refers to the signal ratio)", "conditions": "HeLa MMTV-bla, beta-lactamase ratio, agonist, 18 h; stronger effect = higher value; percent of dexamethasone control, DMSO zero", "outline": "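MMTV-bla HeLa, beta-lactamase reporter; medium with 1% charcoal/dextran-stripped FBS; cpds up to 92 uM, 18 h, 37 C; CCF4 readout 460/530 nm; Hill fit → EC50, efficacy vs 0.1 uM dexamethasone = 100%.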"}, "[10]": {"biological_target": "Vitamin D3 receptor (Homo sapiens) (UniProt P11473)", "sequence (P11473 whole entry, looked up)": "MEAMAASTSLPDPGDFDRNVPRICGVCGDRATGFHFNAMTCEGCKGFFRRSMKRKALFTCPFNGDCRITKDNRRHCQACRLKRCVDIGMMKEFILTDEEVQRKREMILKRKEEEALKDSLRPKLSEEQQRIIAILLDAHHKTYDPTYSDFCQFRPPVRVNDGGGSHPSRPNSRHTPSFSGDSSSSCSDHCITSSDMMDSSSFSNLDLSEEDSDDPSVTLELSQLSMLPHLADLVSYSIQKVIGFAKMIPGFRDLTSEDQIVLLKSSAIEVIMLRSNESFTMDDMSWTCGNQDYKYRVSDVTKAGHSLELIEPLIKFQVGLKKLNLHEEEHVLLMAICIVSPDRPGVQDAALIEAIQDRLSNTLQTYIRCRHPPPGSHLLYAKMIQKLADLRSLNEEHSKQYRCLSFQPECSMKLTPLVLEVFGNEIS", "assay": "qHTS assay for small molecule antagonists of vitamin D receptor signaling (AID 588541; calls by dose curve;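 also: receptor activated by calcitriol during compound treatment; series mostly up to about 77 µM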)", "outline": "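VDR-UAS-bla HEK293T cells (2000/well, 2% charcoal-stripped FBS) were treated with titrated compounds plus 1-alpha,25-dihydroxyvitamin D3 (50 nM or 3 nM final) for 16 h at 37 C. CCF4 beta-lactamase fluorescence was read; Hill fits gave IC50.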"}},
  "note": "A number with no mark means an inactive call. Inconclusive results are not listed. Entries that show only a call come without a potency. Activity calls are given as the source filed them. Unless noted, calls follow the shape of the dose curve; as a rule, active = well fitted curve in the direction sought with a large enough effect; inconclusive = small, poorly fitted or top-dose-only effect, or another doubt; inactive = no such curve, though single readings can be large; an effect the other way counts as inactive or inconclusive.",
  "data": [
    {"compound": "CCC1C(=O)OCC1Cc1cncn1C", "note": "(stereo not given)", "values": [
      {"measurement": "Potency", "setting": "[1]", "result": "inactive"},
      {"measurement": "Potency", "setting": "[2]", "result": "inactive"},
      {"measurement": "Potency", "setting": "[3]", "result": "inactive"}
    ]},
    {"compound": "C[N+]1(C)C2CC(OC(=O)[C@H](CO)c3ccccc3)CC1C1OC12", "note": "(stereo not given in full)", "values": [
      {"measurement": "Potency", "setting": "[1]", "result": "inactive"},
      {"measurement": "Potency", "setting": "[2]", "result": "inactive"},
      {"measurement": "Potency", "setting": "[4]", "result": "inactive"},
      {"measurement": "Potency", "setting": "[5]", "result": "inactive"}
    ]},
    {"compound": "C#C[C@]1(O)CC[C@H]2[C@@H]3CCC4=Cc5oncc5CC4(C)[C@H]3CCC21C", "note": "(stereo not given in full)", "values": [
      {"measurement": "Potency", "setting": "[1]", "result": "inactive"},
      {"measurement": "Potency", "setting": "[2]", "result": "inactive"},
      {"measurement": "Potency", "setting": "[6]", "result": "inactive"},
      {"measurement": "Potency", "setting": "[5]", "result": "inactive"}
    ]},
    {"compound": "CC1OC1P(=O)(O)O", "note": "(stereo not given)", "values": [
      {"measurement": "Potency", "setting": "[1]", "result": "inactive"},
      {"measurement": "Potency", "setting": "[2]", "result": "inactive"},
      {"measurement": "Potency", "setting": "[6]", "result": "inactive"},
      {"measurement": "Potency", "setting": "[5]", "result": "inactive"}
    ]},
    {"compound": "Nc1ncnc2c1ncn2[C@@H]1O[C@H](COP(=O)(O)CP(=O)(O)OP(=O)(O)O)[C@@H](O)[C@H]1O", "values": [
      {"measurement": "Potency", "setting": "[2]", "result": "inactive"},
      {"measurement": "Potency", "setting": "[6]", "result": "inactive"},
      {"measurement": "Potency", "setting": "[4]", "result": "inactive"},
      {"measurement": "Potency", "setting": "[5]", "result": "inactive"},
      {"measurement": "Potency", "setting": "[7]", "result": "inactive"}
    ]},
    {"compound": "O=[N+]([O-])c1ccc(CSc2ncnc3c2ncn3[C@@H]2O[C@H](CO)[C@@H](O)[C@H]2O)cc1", "values": [
      {"measurement": "Potency", "setting": "[1]", "result": "inactive"},
      {"measurement": "Potency", "setting": "[2]", "result": "inactive"},
      {"measurement": "Potency", "setting": "[4]", "result": "inactive"},
      {"measurement": "Potency", "setting": "[5]", "result": "inactive"}
    ]},
    {"compound": "O=C(CCCCCN1CCN(c2ccccc2-c2ccccc2)CC1)NC1CCCc2ccccc21", "note": "(stereo not given)", "values": [
      {"measurement": "Potency", "setting": "[1]", "result": "inactive"},
      {"measurement": "Potency", "setting": "[2]", "result": "inactive"},
      {"measurement": "Potency", "setting": "[4]", "result": "inactive"},
      {"measurement": "Potency", "setting": "[5]", "result": "15.8 µM (active)"},
      {"measurement": "Potency", "setting": "[7]", "result": "20 µM (active)"}
    ]},
    {"compound": "COC1=C(OC)C(=O)c2ccccc2C1=O", "values": [
      {"measurement": "Potency", "setting": "[2]", "result": "inactive"}
    ]},
    {"compound": "N#C/C(=C\\c1ccc(O)c(O)c1)C(=O)NCCCc1ccccc1", "values": [
      {"measurement": "Potency", "setting": "[2]", "result": "inactive"},
      {"measurement": "Potency", "setting": "[3]", "result": "inactive"}
    ]},
    {"compound": "CO/N=C(\\C(=O)N[C@@H]1C(=O)N2C(C(=O)O)=C(COC(C)=O)CS[C@H]12)c1csc(N)n1", "values": [
      {"measurement": "Potency", "setting": "[5]", "result": "inactive"},
      {"measurement": "Potency", "setting": "[7]", "result": "inactive"}
    ]},
    {"compound": "O=C1C(SCCO)=C(SCCO)C(=O)c2ccccc21", "values": [
      {"measurement": "Potency", "setting": "[7]", "result": "4.47 µM (active)"},
      {"measurement": "Potency", "setting": "[3]", "result": "4.73 µM (active)"}
    ]},
    {"compound": "O=C(CCN1CCN(CCO)CC1)N1c2ccccc2Sc2ccc(C(F)(F)F)cc21", "values": [
      {"measurement": "Potency", "setting": "[4]", "result": "inactive"}
    ]},
    {"compound": "N=C1N=C(N)c2cc3ccccc3cc21", "values": [
      {"measurement": "outcome", "setting": "[8]", "result": "inactive"},
      {"measurement": "activation", "setting": "[9]", "result": 0.184, "unit": "%"},
      {"measurement": "outcome", "setting": "[10]", "result": "inactive"}
    ]}
  ]
}
